# Experimental data reported in PubChem BioAssay.
# Inconclusive results are not listed. Active and inactive are the calls of the source. Unless noted, no cut-off is given here; in the data, nearly all actives have AC50 up to about 26 µM.
# Legend:
# [1] = growth inhibition of DIPG glioma cells, dose response, cell-based, SU-DIPG-XVII, MIPE5.0, CellTiter-Glo, qHTS (AID 1347060); conditions: SU-DIPG-XVII viability, CellTiter-Glo ATP luminescence;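 for AC50: cells exposed to compound for 48 hours before viability readout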
# [2] = growth inhibition of DIPG glioma cells, dose response, cell-based, SU-DIPG-XIII, MIPE5.0, CellTiter-Glo, qHTS (AID 1347064; cut-off not given, nearly all actives have AC50 up to about 23 µM;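 for AC50: cells exposed to compound for 48 hours before the viability read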); conditions: SU-DIPG-XIII viability, CellTiter-Glo ATP luminescence
# [3] = viability loss in pontine glioma line – cell-based, SU-DIPG-XXV, MIPE5.0, CellTiter-Glo, qHTS, dose response (AID 1347065); conditions: CellTiter-Glo ATP luminescence;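 note: cells exposed to compound for 48 hours before ATP readout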
# [4] = JHH-DIPG-1 glioma cell viability, MIPE5.0 library, CellTiter-Glo luminescence, qHTS (AID 1347067); conditions: JHH-DIPG-1 glioma viability, CellTiter-Glo ATP luminescence;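 note: cells exposed to compound for 48 hours before readout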
# [5] = SU-DIPG-XXV glioma cell viability, MIPE5.0 library, qHTS (AID 1347068; cut-off not given, nearly all actives have IC50 up to about 30 µM;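 for IC50: cells exposed to compound for 48 hours before viability readout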)
# [6] = sensitizers of A549 cells to miR-34 induction, primary screen, imaging, A549 dox-inducible miR-34, nuclei and caspase counts (AID 1347080;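 active = compounds whose cell count with miR-34 switched on is under 0.7 times the count with it off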); conditions: A549 miR-34 inducible, Hoechst nuclei count, 48 h
# [7] = survival rescue of mitochondrial mutant cells in low glucose, primary screen, MELAS cybrids, Rieske KO mouse fibroblasts, CellTiter-Glo (AID 1508586;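 active = mean z-score across replicates of 1.96 or higher in either the MELAS or the Rieske mutant cell line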;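 note: z relative to plate mean and SD of compound and empty wells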)
compound,measurement,setting,value
COc1cc(N2CCC(N3CCN(C)CC3)CC2)ccc1Nc1ncc(Cl)c(Nc2ccccc2P(C)(C)=O)n1,AC50,[1],105 nM (active)
same,AC50,[2],332 nM (active)
same,AC50,[3],186 nM (active)
same,AC50,[4],1180 nM (active)
same,IC50,[5],1050 nM (active)
CC1(C)CN(C(=O)c2ccc(-c3cccc4nc(NC(=O)C5CC5)nn34)cc2)C1,outcome,[1],inactive
same,outcome,[2],inactive
same,outcome,[3],inactive
same,outcome,[4],inactive
same,outcome,[5],inactive
OC1CCC([C@H](O)C[C@H]2c3c(F)cccc3-c3cncn32)CC1 (stereo partly specified),outcome,[1],inactive
same,outcome,[2],inactive
same,outcome,[3],inactive
same,outcome,[4],inactive
same,outcome,[5],inactive
Cc1cc(OCCCc2c3n(c4c(-c5c(C)nn(C)c5C)c(Cl)ccc24)[C@H](C)CN(c2cn(C)c4ccc(C(=O)O)cc24)C3=O)cc(C)c1Cl,AC50,[1],833 nM (active)
same,AC50,[2],5250 nM (active)
same,AC50,[3],468 nM (active)
same,AC50,[4],9340 nM (active)
same,IC50,[5],3720 nM (active)
Cc1[nH]c(/C=C2\C(=O)Nc3ccc(F)cc32)c(C)c1C(=O)NC[C@H](O)CN1CCOCC1,AC50,[1],13200 nM (active)
same,AC50,[2],18600 nM (active)
same,AC50,[3],7420 nM (active)
same,AC50,[4],16600 nM (active)
same,outcome,[5],inactive
CC[C@]12C=CCN3CC[C@@]4(c5cc([C@@]6(C(=O)OC)CC7C[C@@H](C(C)(F)F)CN(Cc8c6[nH]c6ccccc86)C7)c(OC)cc5N(C)[C@H]4[C@@](O)(C(=O)OC)[C@@H]1OC(C)=O)[C@@H]32 (stereo partly specified),AC50,[1],148 nM (active)
same,AC50,[2],1050 nM (active)
same,AC50,[3],132 nM (active)
same,AC50,[4],235 nM (active)
same,IC50,[5],742 nM (active)
O=C1NC(=O)C(c2cnc3ccccn23)=C1c1cn2c3c(cc(F)cc13)CN(C(=O)N1CCCCC1)CC2,AC50,[1],1860 nM (active)
same,AC50,[2],16600 nM (active)
same,AC50,[3],18600 nM (active)
same,AC50,[4],20900 nM (active)
same,IC50,[5],20900 nM (active)
CNC(=O)c1ccccc1Nc1nc(Nc2ccc3c(c2OC)CCC[C@@H](N2CCN(CCO)CC2)C3)ncc1Cl,AC50,[1],2350 nM (active)
same,AC50,[2],1480 nM (active)
same,AC50,[3],833 nM (active)
same,AC50,[4],5900 nM (active)
same,IC50,[5],11800 nM (active)
COc1cc(F)ccc1-c1ncnc(Nc2cccc(CS(C)(=N)=O)c2)n1 (stereo unspecified),AC50,[1],1480 nM (active)
same,AC50,[2],1480 nM (active)
same,AC50,[3],1660 nM (active)
same,AC50,[4],1860 nM (active)
same,IC50,[5],1860 nM (active)
C[C@@H](Oc1cc(C(=O)Nc2ccc(C(=O)N3CCN(C)CC3)cc2)nnc1N)c1c(Cl)ccc(F)c1Cl,AC50,[1],118 nM (active)
same,AC50,[2],417 nM (active)
same,AC50,[3],742 nM (active)
same,AC50,[4],16600 nM (active)
same,IC50,[5],7420 nM (active)
COc1ccc2cc(OCC3(C(=O)O)CN(C(=O)c4ccc(F)cc4)C3)ccc2c1,outcome,[1],inactive
same,outcome,[2],inactive
same,outcome,[3],inactive
same,outcome,[4],inactive
same,outcome,[5],inactive
CC(=O)N[C@H]1CSSC[C@@H](C(N)=O)NC(=O)[C@H](C(C)C)NC(=O)[C@H](C)NC(=O)[C@H](Cc2cnc[nH]2)NC1=O,outcome,[1],inactive
same,outcome,[2],inactive
same,outcome,[3],inactive
same,outcome,[4],inactive
same,outcome,[5],inactive
[2H]c1nc(C)nc([2H])c1-c1cc(NC[C@@H](C)c2cccc3c(C(=O)NC)ccnc23)ncn1,outcome,[1],inactive
same,outcome,[2],inactive
same,outcome,[3],inactive
same,outcome,[4],inactive
same,outcome,[5],inactive
COc1ccc(S(=O)(=O)N2CCc3cccc(-c4ccncc4)c32)cc1,AC50,[1],468 nM (active)
same,AC50,[2],295 nM (active)
same,AC50,[3],332 nM (active)
same,AC50,[4],332 nM (active)
same,IC50,[5],833 nM (active)
COc1ccc(S(=O)(=O)Nc2cc(-c3csc(C#N)c3)ccc2C)cc1,AC50,[1],74.2 nM (active)
same,AC50,[2],166 nM (active)
same,AC50,[3],148 nM (active)
same,AC50,[4],93.4 nM (active)
same,IC50,[5],263 nM (active)
Cc1ccccc1-n1nc(-c2c(-c3ccc(F)cc3)nn3c2NC[C@@H](CO)C3)ccc1=O,outcome,[1],inactive
same,outcome,[2],inactive
same,outcome,[3],inactive
same,outcome,[4],inactive
same,outcome,[5],inactive
COc1cccc2c1C(=O)c1c(O)c3c(c(O)c1C2=O)C[C@@](O)(/C(CO)=N/NC(=O)CCCCCN1C(=O)C=CC1=O)C[C@@H]3O[C@H]1C[C@H](N)[C@H](O)[C@H](C)O1,AC50,[1],1050 nM (active)
same,AC50,[2],4680 nM (active)
same,AC50,[3],14800 nM (active)
same,AC50,[4],2950 nM (active)
same,IC50,[5],18600 nM (active)
CN(C)C/C=C/C(=O)Nc1ccc(C(=O)N2CCC[C@@H](Nc3ncc(Cl)c(-c4c[nH]c5ccccc45)n3)C2)cc1,AC50,[1],590 nM (active)
same,AC50,[2],295 nM (active)
same,AC50,[3],235 nM (active)
same,AC50,[4],332 nM (active)
same,IC50,[5],833 nM (active)
Cn1ncc(Cl)c1-c1cc(C(=O)NC(CN)Cc2ccc(F)c(F)c2)oc1Cl (stereo unspecified),AC50,[1],14800 nM (active)
same,AC50,[2],5900 nM (active)
same,AC50,[3],661 nM (active)
same,AC50,[4],18600 nM (active)
same,IC50,[5],16600 nM (active)
Cc1ccc(NC(=O)NCc2ccc3c(c2)CN(C2CCC(=O)NC2=O)C3=O)cc1Cl (stereo unspecified),AC50,[1],7.42 nM (active)
same,AC50,[2],2.96 nM (active)
same,AC50,[3],1.86 nM (active)
same,AC50,[4],1.18 nM (active)
same,IC50,[5],3.72 nM (active)
CC(C)c1cc(CNc2nc(Nc3cc(C4CC4)[nH]n3)cc(N3CCN(C)CC3)n2)on1,AC50,[1],186 nM (active)
same,AC50,[2],166 nM (active)
same,AC50,[3],83.3 nM (active)
same,AC50,[4],468 nM (active)
same,IC50,[5],525 nM (active)
CCC(=O)Nc1cccc(Oc2nc(Nc3ccc(N4CCN(C)CC4)cc3OC)ncc2Cl)c1,AC50,[1],9340 nM (active)
same,AC50,[2],10500 nM (active)
same,AC50,[3],7420 nM (active)
same,AC50,[4],18600 nM (active)
same,outcome,[5],inactive
same,fold change,"[6]; stronger effect = lower value, cell number ratio, induced over uninduced",0.756 (inactive)
same,fold change,[6]; measured here: relative caspase fold change +Dox/-Dox,0.553
same,cell count,"[6]; measured here: total cells with miR-34 induction, stronger effect = lower value",3260
same,cell count,[6]; measured here: total cells without miR-34 induction,4310
same,z-score,"[7]; MELAS cybrid survival, CellTiter-Glo 48 h, stronger effect = higher value",-0.403 (inactive)
same,z-score,"[7]; Rieske KO mouse fibroblast survival, CellTiter-Glo 72 h",0.64
